This passage reports growth results from PubChem BioAssay (NCI).

The panel holds about 83,000 compounds, 20% with a hit somewhere; the sample as a whole holds those more often.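 Compound tested at a single concentration for 48 hours in 96-well plates; a percent growth value below 10 was scored as active.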 Values without a mark were called inactive. Calls of active or inactive are those of the source.

Some test systems named below: RPMI-8226 leukemia; OVCAR-8 ovarian; OVCAR-5 ovarian; SK-OV-3 ovarian; IGROV1 ovarian; OVCAR-3 ovarian; HS 578T breast; NCI/ADR-RES ovarian; T-47D breast; OVCAR-4 ovarian.
Assay in all cases: NCI-60 one-dose screen, 48 h (100 = growth as untreated, 0 = no growth, -100 = all killed)
What all share (settings): 10 µM unless noted

For the compound `COc1cc(/C=N/Nc2nc(-c3ccc(F)cc3)c(C#N)c(N3CCOCC3)n2)ccc1O`, the growth was 87.1% in the assay with RPMI-8226 leukemia; 89.8% with OVCAR-8 ovarian; 107% with OVCAR-5 ovarian; 102% in the assay on SK-OV-3 ovarian; 96.7% with IGROV1 ovarian; 103% in the assay with OVCAR-3 ovarian. Moreover, the results for the growth with HS 578T breast, with NCI/ADR-RES ovarian and with T-47D breast were 102%, 102% and 93.6%, respectively.

On to `COc1ccc(C(=O)c2cc(OC)c(C)c(OC)c2)cc1OC(=O)CCl`, for which the growth in the assay with RPMI-8226 leukemia was 28.3%; in the assay on OVCAR-8 ovarian, 25.4%; in the assay with OVCAR-5 ovarian it was 74.8%; in the assay on SK-OV-3 ovarian, 19.4%; in the assay on IGROV1 ovarian, 30.7%; with OVCAR-3 ovarian, -8.39% (active). The growth in the assay with HS 578T breast is 40.5%; in the assay on NCI/ADR-RES ovarian, 10.5%; in the assay on T-47D breast, 43.8%.

In the case of `Nc1cc(N)c(S(=O)(=O)O)cc1N=Nc1cc([N+](=O)[O-])ccc1O`, the growth in the assay on RPMI-8226 leukemia was 98.8%; with OVCAR-8 ovarian, 99.5%; in the assay on OVCAR-5 ovarian, 108%; in the assay with SK-OV-3 ovarian it was 93.8%; in the assay on IGROV1 ovarian, 106%; with OVCAR-3 ovarian it was 113%. In addition, the growth in the assay on HS 578T breast was 103%; in the assay with NCI/ADR-RES ovarian, 106%; with T-47D breast, 97.2%.

Turning to `CCn1cc(C(=O)O)c(=O)c2cc(F)c(N3CCN(CC(=O)Nc4ccc(/C(C)=N/OC)cc4)CC3)cc21`, the growth in the assay with RPMI-8226 leukemia was 105%; with OVCAR-8 ovarian, 92.3%; in the assay with OVCAR-5 ovarian, 101%; in the assay on SK-OV-3 ovarian it was 85.1%; in the assay with IGROV1 ovarian it was 94.6%; with OVCAR-3 ovarian it was 97.6%. For the same compound, the growth in the assay with HS 578T breast was 94.7%; in the assay on NCI/ADR-RES ovarian, 97.8%; in the assay on T-47D breast, 70.3%.

For the compound `Cc1nccc2c3ccc(OCc4cn(-c5ccccc5)nn4)cc3n(CCCc3ccccc3)c12`, the growth with RPMI-8226 leukemia was 31.6%; in the assay with OVCAR-8 ovarian, 55.6%; with OVCAR-5 ovarian it was 91.2%; in the assay on OVCAR-4 ovarian, 71.2%; in the assay with SK-OV-3 ovarian it was 69.7%; with IGROV1 ovarian, 89.1%. Further, the growth with OVCAR-3 ovarian was 68.6%; with HS 578T breast it was 65.5%; with T-47D breast, 78.4%.

With `O=C(O)COc1ccc2c(=O)c3sc4c(=O)c5ccccc5c(=O)c4c3c(=O)c2c1`, the growth in the assay on RPMI-8226 leukemia was 43.6%; in the assay on OVCAR-8 ovarian, 43.8%; with OVCAR-5 ovarian it was -53.7% (active); in the assay with SK-OV-3 ovarian it was 88.1%; in the assay with IGROV1 ovarian, 36.6%; with OVCAR-3 ovarian, 1.75% (active). For the same compound, the growth was -10.1% (active) in the assay with HS 578T breast, 40.8% in the assay with NCI/ADR-RES ovarian and 74.1% in the assay with T-47D breast.

For the compound `Cn1cc(-c2ccc3c(c2)ncn3-c2ccc(CC(=O)Nc3cc(C(C)(C)C)on3)cc2)cn1`, the growth was 76.8% in the assay on RPMI-8226 leukemia; 41.4% in the assay with OVCAR-8 ovarian; 22.8% in the assay with OVCAR-5 ovarian; 7.18% (active) in the assay on SK-OV-3 ovarian; -27.7% (active) in the assay with IGROV1 ovarian; 32.4% in the assay with OVCAR-3 ovarian. For the same compound, the growth in the assay on HS 578T breast was -7.52% (active); in the assay on NCI/ADR-RES ovarian, 38.7%; in the assay on T-47D breast, 35.5%.

On to `C=C1C(=O)O[C@H]2[C@H]1CC/C(COC(=O)c1cc3ccccc3o1)=C\CC[C@@]1(C)O[C@@H]21`, for which the growth in the assay on RPMI-8226 leukemia is -23.7% (active); with OVCAR-8 ovarian, -12.6% (active); with OVCAR-5 ovarian it was -18.8% (active); with SK-OV-3 ovarian, 97.2%; with IGROV1 ovarian it was -40.1% (active); in the assay on OVCAR-3 ovarian, -87.4% (active). Further, the values for the growth with HS 578T breast, with NCI/ADR-RES ovarian and with T-47D breast were -4.65% (active), 14.2% and -48% (active), respectively.

For `O=C1CCc2ccccc2N1`, the growth was 106% in the assay on RPMI-8226 leukemia; 105% with OVCAR-8 ovarian; 103% in the assay on OVCAR-5 ovarian; 108% in the assay on SK-OV-3 ovarian; 98.4% in the assay with IGROV1 ovarian; 102% with OVCAR-3 ovarian. The growth in the assay on HS 578T breast is 103%; with T-47D breast, 109%.

Consider `C1=CC2=CC=C3C=CC=C4C(c5nc6c7ccccc7c7ccccc7c6[nH]5)=CC(=C1)C2C34` (stereo not given), for which the growth in the assay on RPMI-8226 leukemia was 89.5%; with OVCAR-8 ovarian it was 97.7%; with OVCAR-5 ovarian, 115%; with SK-OV-3 ovarian it was 93.9%; in the assay with IGROV1 ovarian, 86.8%; in the assay on OVCAR-3 ovarian it was 93.4%. Further, the growth with HS 578T breast is 93.9%; with NCI/ADR-RES ovarian, 92.9%; in the assay on T-47D breast, 60%.

For `CCCCn1c(=O)c(/C=C/C(=O)/C=C/c2ccc(OC)cc2)cc2cc(Cl)ccc21`, the growth with RPMI-8226 leukemia is -18.7% (active); in the assay with OVCAR-8 ovarian, 5.24% (active); in the assay with OVCAR-5 ovarian, 94.9%; in the assay with SK-OV-3 ovarian it was 108%; in the assay with IGROV1 ovarian it was 59.1%; in the assay with OVCAR-3 ovarian, 19.5%. Besides, the growth in the assay on HS 578T breast is 90.9%; in the assay on NCI/ADR-RES ovarian it was 42.5%; with T-47D breast it was 69.6%.

As to `CCOC(=O)c1sc(/N=C2\NC(=O)/C(=C/c3ccc(N4CCN(C)CC4)cc3)S2)nc1C`, the growth was 87.5% with RPMI-8226 leukemia; 110% with OVCAR-8 ovarian; 110% in the assay on OVCAR-5 ovarian; 102% in the assay on SK-OV-3 ovarian; 99.5% with IGROV1 ovarian; 96.3% in the assay with OVCAR-3 ovarian. For the same compound, the values for the growth with HS 578T breast, in the assay with NCI/ADR-RES ovarian and with T-47D breast were 107%, 98.1% and 95.5%, respectively.

In the case of `COc1cc(NCC(=O)Nc2cc(Nc3cccc(C(F)(F)F)c3)ncn2)c(Cl)c(OC)c1Cl`, the growth in the assay with RPMI-8226 leukemia was 83.5%; in the assay with OVCAR-8 ovarian, 94.1%; with OVCAR-5 ovarian, 98.2%; in the assay on SK-OV-3 ovarian, 93.6%; in the assay on IGROV1 ovarian it was 95.3%; with OVCAR-3 ovarian it was 95.5%. The growth was 82.2% in the assay with HS 578T breast, 96.3% in the assay on NCI/ADR-RES ovarian and 81.2% with T-47D breast.

For the compound `COC(=O)c1nc(-c2ccccc2)oc1S(=O)(=O)n1nc(-c2ccccc2)cc1N`, the growth was 57.1% with RPMI-8226 leukemia; 75.8% with OVCAR-8 ovarian; 93.5% with OVCAR-5 ovarian; 106% with SK-OV-3 ovarian; 73.6% in the assay with IGROV1 ovarian; 68.3% in the assay with OVCAR-3 ovarian. The growth was 101% in the assay on HS 578T breast, 99% with NCI/ADR-RES ovarian and 49.5% in the assay with T-47D breast.
